Results: PubChem BioAssay (NCI)
This is part of a sample that, as a whole, favours compounds with a hit. Of some 79,000 tested, about 15% had one in any assay. Values without a mark were called inactive. Rule as the data show it: active = growth inhibition above about 70%; inactive = the rest.

Test: NCI Yeast Anticancer Drug Screen. Data for the sgs1 mgt1 strain (AID 161);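 also: 0% = growth of cultures given vehicle only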
Settings: S. cerevisiae sgs1 mgt1 strain, at 50.0 µM, hits give high values
Outline: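 Mutant yeast exposed to compound; growth scored against vehicle-only wells.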

SMILES	growth inhibition [%]
CC(O)CN1c2ccccc2Sc2ccc(Cl)cc21 (centres undefined)	3.35
COc1cc(CNc2nc3ccccc3n2Cc2ccccc2)cc(CN2CCOCC2)c1O	3.7
N#Cc1c2c([nH]c(=O)c1C#N)CCCC2	3.2
O=C(/C=C\c1ccc([N+](=O)[O-])cc1)c1ccccc1	-2.4
O=C(O)CC1C(=O)OC2C3COC(=O)c4cc(O)c(O)c(O)c4-c4c(cc(O)c(O)c4O)C(=O)OC2C(OC(=O)c2cc(O)c(O)c4c2C1C(O)C(=O)O4)C(OC(=O)c1cc(O)c(O)c(O)c1)O3 (centres undefined)	22.4
CN(C)c1ccc(-c2c(C#N)c(N)[nH]c(=S)c2C#N)cc1	4.7
COC(=O)C1=C(C)N(NC(N)=O)C2(N)N(NC(N)=O)C(C)=C(C(=O)OC)C12C#N (centres undefined)	-44.6
O=C(CCC(O)c1ccccc1)c1ccccc1 (centres undefined)	-9.3
NCCCNCCCCNC(=O)C(O)NC(=O)CC(O)CCCCN=C(N)N (centres undefined)	-22.7
CC(C)CCCC(C)[C@H]1CC[C@H]2[C@@H]3CC[C@H]4C[C@@H](CCC=C(c5cc(Cl)c(O)c(C(=O)OC(C)C)c5)c5cc(Cl)c(O)c(C(=O)OC(C)C)c5)CC[C@]4(C)[C@H]3CC[C@]12C (some centres undefined)	23.1
CC1NC(C)SC(C)S1 (centres undefined)	0.15
NC(CCCC(N)C(=O)c1ccccc1)C(=O)c1ccccc1 (centres undefined)	-1.5
O=c1[nH]c2ccccc2c(=O)n1CCCN1CCN(c2cccc(Cl)c2)CC1	33.8
Cc1c(C)c(C)c(CNNC(=S)Nc2ccc(S(=O)(=O)N3CCCCC3)cc2)c(C)c1C	9.25
